Source: PubChem BioAssay (NCI)
Compounds without any hit were thinned out: in the full panel of roughly 79,000, 15% have a hit. Unmarked numbers belong to inactive results. The source made the active and inactive calls. Rule as the data show it: active = growth inhibition above about 70%; inactive = the rest.

Key:
[1] = NCI Yeast Anticancer Drug Screen. Data for the rad50 strain (AID 155);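 also: 0% = growth of vehicle-only cultures of the same strain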; conditions: S. cerevisiae rad50 strain growth inhibition, active compounds read high
In short: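 Relative growth inhibition (compound vs vehicle) was measured in yeast with a defined repair-gene alteration.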

[2] = NCI Yeast Anticancer Drug Screen. Data for the mec2-1 strain (AID 157); conditions: S. cerevisiae mec2-1 strain, active compounds read high
In short: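 Strain: mec2-1 (DNA repair/cell cycle alteration). Compound exposure, then growth measured; inhibition expressed relative to vehicle.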

[3] = NCI Yeast Anticancer Drug Screen. Data for the sgs1 mgt1 strain (AID 161);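 also: 0% = growth of cultures given vehicle only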; conditions: S. cerevisiae sgs1 mgt1 strain, active compounds read high
In short: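 Mutant yeast exposed to compound; growth scored against vehicle-only wells.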

[4] = NCI Yeast Anticancer Drug Screen. Data for the cln2 rad14 strain (AID 165);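 also: 0% = growth equal to vehicle treated cultures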; conditions: S. cerevisiae cln2 rad14 strain, active compounds read high
In short: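 Compounds are applied to the cln2 rad14 yeast strain, and growth is then compared with that of vehicle-treated cultures to give inhibition.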

[5] = NCI Yeast Anticancer Drug Screen. Data for the bub3 strain (AID 167); conditions: S. cerevisiae bub3 mutant strain, active compounds read high
In short: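 Screening used yeast with an engineered genetic alteration affecting cell cycle control. Compound-exposed cultures were compared with vehicle cultures, and reduced growth was taken as inhibition.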

[6] = NCI Yeast Anticancer Drug Screen. Data for the mlh1 rad18 strain (AID 175); conditions: S. cerevisiae mlh1 rad18 strain growth inhibition, active compounds read high
In short: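 Read-out is yeast growth inhibition, calculated against vehicle-only controls. The compound was applied to a strain engineered with DNA damage repair alterations.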

[7] = at 5.0 µM (retest, dose inferred, filed as 0.5)
[8] = at 50.0 µM (retest, dose inferred, filed as 5.0)

| Compound | growth inhibition [1, 7] | growth inhibition [1, 8] | growth inhibition ([1]; at 50.0 µM) | growth inhibition [2, 7] | growth inhibition [2, 8] | growth inhibition ([2]; at 50.0 µM) | growth inhibition [3, 7] | growth inhibition [3, 8] | growth inhibition ([3]; at 50.0 µM) | growth inhibition [4, 7] | growth inhibition [4, 8] | growth inhibition ([4]; at 50.0 µM) | growth inhibition [5, 7] | growth inhibition [5, 8] | growth inhibition ([5]; at 50.0 µM) | growth inhibition [6, 7] | growth inhibition [6, 8] | growth inhibition ([6]; at 50.0 µM) |
| --- | --- | --- | --- | --- | --- | --- | --- | --- | --- | --- | --- | --- | --- | --- | --- | --- | --- | --- |
| CC(NC(=O)OCc1ccccc1)C(=O)NNc1ccccc1Cl (configuration not stated) | 88% (active) | 96% (active) | 97.5% (active) | 9% | 99% (active) | 96.8% (active) | 49% | 99% (active) | 91.4% (active) | 29% | 68% | 98.2% (active) | 73% (active) | 42% | 97.5% (active) | 96% (active) | 99% (active) | 97.5% (active) |
| CCCCCCCCS(=O)(=O)Nc1ccccc1 | 11% | 98% (active) | 99.3% (active) | 0% | 99% (active) | 99.2% (active) | 6% | 99% (active) | 99.3% (active) | 4% | 99% (active) | 99.4% (active) | 4% | 99% (active) | 99.1% (active) | -5% | 61% | 99.1% (active) |
| CCCC/C=C(\CCCNCCCC)[Si](C)(C)C | 52% | 96% (active) | 89.9% (active) | 49% | 99% (active) | 92.8% (active) | 77% (active) | 99% (active) | 93.3% (active) | 53% | 98% (active) | 90.8% (active) | 78% (active) | 99% (active) | 91% (active) | 81% (active) | 98% (active) | 90.7% (active) |
| [Cl][Pt+2][Cl].[NH-]CC1(C[NH-])CCCC1 | 28% | 40% | 0.2% | 14% | 19% | 0.9% | 26% | 39% | -26.1% | 7% | 30% | -3.1% | 19% | 34% | -19.2% | 26% | 72% (active) | -30% |
| CCCCCCCCCCCCCCCC[N+](C)(C)c1ccccc1 | 98% (active) | 98% (active) | 91.1% (active) | 98% (active) | 99% (active) | 90.7% (active) | 99% (active) | 99% (active) | 90.4% (active) | 98% (active) | 99% (active) | 86.2% (active) | 99% (active) | 99% (active) | 92.8% (active) | 98% (active) | 98% (active) | 92.2% (active) |
| CSc1ncnc2nn(C3OC(COC(=O)c4ccccc4)C(OC(=O)c4ccccc4)C3OC(=O)c3ccccc3)nc12 (configuration not stated) | -16% | -1% | -14.8% | -1% | -6% | 17.9% | -6% | 1% | -13.6% | -1% | -9% | 40.3% | -3% | 3% | -11.2% | -5% | -3% | 15.2% |
| c1ccc(CCN(Cc2nc3ccccc3[nH]2)Cc2nc3ccccc3[nH]2)cc1 | 3% | 90% (active) | 94.7% (active) | -3% | 92% (active) | 93.2% (active) | -3% | 90% (active) | 96% (active) | -12% | 93% (active) | 82.6% (active) | 0% | 95% (active) | 89.2% (active) | -3% | 91% (active) | 95.5% (active) |
| O=C1/C(=C/c2cccc([N+](=O)[O-])c2)CCCc2ccccc21 | 4% | 92% (active) | 73.5% (active) | 7% | 94% (active) | 68.8% | 13% | 94% (active) | 83.2% (active) | -5% | 91% (active) | 70.7% (active) | 20% | 94% (active) | 84.8% (active) | 9% | 93% (active) | 75.9% (active) |
| COC(=O)c1cc(-c2c[nH]cc2C(=O)OCc2ccccc2)cn1S(=O)(=O)c1ccc(C)cc1 | 17% | 6% | 92.5% (active) | 18% | 11% | 93.1% (active) | 7% | -6% | 94.4% (active) | 2% | 2% | 88.9% (active) | -39% | 2% | 87.3% (active) | 24% | 22% | 91.2% (active) |
